# Screen size: about 410,000 compounds; about 7,200 (1.8%) were called active. Roughly 7% stayed inconclusive and do not appear here. What follows is part of a selection rich in actives, with near analogues and random picks from the rest. A number with no mark means an inactive call. The call rests on the fitted dose curve; in most records, active means well fitted activation curve with a large enough effect; inconclusive means small, poorly fitted or top-dose-only effect, or another doubt; inactive means no such curve, though single readings can be large or run the other way.
# Assay: qHTS of TDP-43 Inhibitors; further: nearly all actives have a fitted effect of over 50% in size; on growth rescue (activation): % of control where 0% means no effect
# Conditions: TDP-43 expressing yeast growth rescue, BacTiter-Glo, 24 h; series mostly up to 46.1 µM; growth rescue (activation): at the top concentration
# Outline: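 Readout is BacTiter-Glo luminescence of cell growth, so inhibitors register as activators. TDP-43-expressing yeast at OD600=0.02 in galactose medium, after raffinose pregrowth to mid-log, were incubated with compound for 24 hr at 30 deg C.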
# Potency means the concentration at half of the fitted maximal effect.
Structure (SMILES),growth rescue (activation),Potency
COc1ccc(Cc2nnc(SCC(=O)c3cccc([N+](=O)[O-])c3)n2C)cc1,-18.2%,–
Cc1ccc(C(=O)COC(=O)CCCC(=O)NC2CCCCC2)cc1[N+](=O)[O-],5.33%,–
COc1cc(OC)c(OC)cc1/C=C/c1nc2ccccc2c(=O)n1-c1ccc(Br)c(C)c1,–,22.4 µM (active)
CC(C)Sc1ncnc2c1cnn2-c1ccccc1,–,12.6 µM (active)
Cc1ccc(-c2nnc3c4ccccc4c(C)nn23)cc1NC(=O)c1cccc(Br)c1,6.34%,–
O=C(CSc1ccc(-c2ccc(-n3cccn3)cc2)nn1)Nc1ccc([N+](=O)[O-])cc1,12.4%,–
COc1ccc(OC)c(NC(=O)CSC2=Nc3ccccc3C3=NC(CC(=O)NCCc4ccccc4)C(=O)N23)c1 (stereo not drawn),0%,–
COc1ccc(C(=O)NC(=S)NNC(=O)CCc2ccccc2)cc1,–,17.8 µM (active)
Cc1ccc(-c2cc(C(=O)Oc3ccccc3Cl)no2)cc1C,10.3%,–
CCOc1ccc(OCCSc2nc3ccccc3n2CC(=O)O)cc1,-2.71%,–
CCn1nccc1C(=O)Nc1ccc(Cl)c(Cl)c1,–,17.8 µM (active)
CC1Cc2ccccc2N1C(=O)CSc1nc2ccccc2o1 (stereo not drawn),–,12.6 µM (active)
COc1ccccc1-c1cc2nc(NCc3cccc(Cl)c3)ccn2n1,–,17.8 µM (active)
Cc1oc2cc(Br)c(O)c(Br)c2c1C(=O)c1ccccc1,–,22.4 µM (active)
COC(=O)c1ccc2nc(-c3ccc(C)cc3)c(Cc3ccc(OC)cc3C)n2c1,22.3%,–
Cc1ccc(S(=O)Cc2ccc(C(=O)N3CCN(C4CCCCC4)CC3)o2)cc1 (stereo not drawn),-22.5%,–
CCCN1CCN(CCCNC(=O)c2cnn(-c3ccc(C)cc3)c2-n2cccc2)CC1,-13%,–
CNC(=O)c1nnc(Cc2ccc(Cl)cc2)o1,25.3%,–
CCn1c(C(=O)Nc2cc(Cl)ccc2C)cc2sc(Cl)cc21,5.74%,–
Cc1cc2nc(-c3ccc(F)cc3)c(Cc3ccsc3)n2c(C)c1Br,13.7%,–
CCOC(=O)c1ccc(NC(=O)c2csc3c2CCCCC3)cc1,–,20 µM (active)
Cc1cccc(NC(=O)Cn2c(=O)n(CCC(C)C)c(=O)c3cccnc32)c1,-4.57%,–
Cc1cc([N+](=O)[O-])c(N2CCC[C@@H]2C(=O)O)c([N+](=O)[O-])c1,-26.4%,–
Cc1ccc(OCC(=O)Nc2ccc(OCc3cc(=O)n4c(C)csc4n3)cc2)cc1C,7.26%,–
COc1ccc(-c2noc(CSc3nc4ccc(C)cc4[nH]3)n2)cc1,8.72%,–

Structure (SMILES),growth rescue (activation),Potency
CCOC(=O)c1cnc2c(C)cc(Cl)cc2c1NCCc1ccc(OC)c(OC)c1,15%,–
COc1ccc(C2=NN(C(=O)CSc3nc(=O)n4ccc(C)cc4n3)C(c3ccc(C)cc3)C2)cc1 (stereo not drawn),9.83%,–
Cn1c(=O)n(Cc2c(F)cccc2Cl)c(=O)c2c1nc1n2CCN1c1ccc(F)cc1,9.24%,–
CCN(CCCNC(=O)CSc1cc(=O)n(C)c2cc(Cl)ccc12)c1cccc(C)c1,-25.5%,–
COc1ccc(CNC(=O)c2cc3c(-c4ccccc4F)nn(C)c3s2)c(OC)c1,19.5%,–
CCCCN(CC)CCCNC(=O)c1nn(C)c2c1CS(=O)(=O)c1ccccc1-2,1.93%,–
CCOc1ccc(-c2cc(C)n3nc(C(=O)Nc4ccc(C)c(C)c4)cc3n2)cc1,10%,–
Cc1ccc(Cl)cc1NC(=O)Cc1ccc(-n2c(C)nc3cccnc32)cc1,-9.49%,–
COc1cc(OC)c(OC)cc1CN1CCN(C(=O)c2cccc3ccccc23)CC1,-19.7%,–
COc1ccc(CCn2cc3c(c2-c2ccc(Br)cc2)c(=O)n(C)c(=O)n3C)cc1OC,2.32%,–
COc1cc(OC)c(NC(=O)c2nc(-c3ccncc3)no2)cc1Cl,5.65%,–
Clc1ccc(CSc2nncn3c2cc2occc23)cc1,–,25.1 µM (active)
COc1ccc(-c2nn(CC(=O)NC3CCCC3)c3c2cnc2ccc(F)cc23)cc1,22.7%,–
COc1ccc(OCC(=O)Nc2cc(C)c(Cl)cc2OC)c([N+](=O)[O-])c1,-6.38%,–
Cc1ccc(-c2nc(CSCC(=O)NC3CCN(Cc4ccccc4)CC3)c(C)o2)cc1,-25.4%,–
O=C(COc1ccccc1F)NNC(=O)c1cc(Br)ccc1Cl,–,inactive
CCCN(CCC)S(=O)(=O)c1ccc(C(=O)Nc2sc3c(c2C(=O)OC)CCN(CC)C3)cc1,-1.8%,–
COc1ccccc1OCCCn1c(-c2ccc(Cl)cc2)nc2ccccc2c1=O,-6.55%,–
CCOc1ccc(/C=C/C(=O)N(CC)CC(=O)NCc2cccs2)cc1OC,0%,–
CCOC(=O)C1=C(NC(=S)NC(=O)c2ccccc2)c2ccccc2CC1(C)C,16.4%,–
CC1=C(c2ccc(C)cc2)S(=O)(=O)NC1=NCCCN1CCN(c2cc(C)ccc2C)CC1,14.6%,–
COc1ccc(-c2nc(CCNC(=O)c3ccc(Br)o3)cs2)cc1,–,12.6 µM (active)
CC(O)(c1cccc(F)c1)c1nc(-c2ccc3c(c2)OCO3)cs1 (stereo not drawn),-55.4%,–
COc1ccccc1N1CCN(c2ccc(=O)n(CC(=O)NCc3ccc(OC(C)C)cc3)n2)CC1,-15.5%,–
CN(C)C(CNC(=O)CCCOc1ccccc1)c1ccco1 (stereo not drawn),8.75%,–

Structure (SMILES),growth rescue (activation),Potency
O=C(CSCc1ccc([N+](=O)[O-])cc1)NCCSCc1ccccc1,–,20 µM (active)
COc1ccc(CNC(=O)CCc2c(C)nn(-c3ccc(N4CCCC4)nn3)c2C)cc1,3.38%,–
Cc1ccc(N2CC(c3nnc(Cc4ccccc4Cl)o3)CC2=O)cc1 (stereo not drawn),22.1%,–
O=C(O)C1CC(=O)N(Cc2cccnc2)C1 (stereo not drawn),-14.9%,–
COc1cccc(CNC(=O)CSc2c3c(nc4cc(Cl)ccc24)CCCC3)c1,0%,–
Cc1ccc(C(=O)N2c3ncnn3C3(CCCCC3)[C@@H]3CCCC[C@@H]32)cc1,–,22.4 µM (active)
O=C(O)COCC(=O)NCc1csc2ccc(Cl)cc12,-10.6%,–
COc1ccc(CC(=O)N2CC(=O)Nc3ccc(Br)cc3C2c2ccc(F)cc2)cc1OC (stereo not drawn),-19.6%,–
Cc1ccc(Cl)cc1N1CCN(C(=O)CN2C(=O)COc3ccc(S(=O)(=O)N4CCOCC4)cc32)CC1,16.2%,–
Cc1ccc(Nc2nc(-c3ccc(O)cc3O)cs2)nc1,–,20 µM (active)
O=C(Nc1ccccc1Br)c1cc(CN2CCCC2)on1,-6.37%,–
COc1ccc(NC(=O)c2cc3cc(C)ccc3n2C)cc1,2.24% [at 9.22 µM],–
CCCN(CCC)CCCNC(=O)Cn1cc2c(n1)-c1c(oc(C(=O)N3CCCC3)c1C)CC2,16.9%,–
CSc1cccc(NC(=S)N(C(C)C)C(C)c2ccccn2)c1 (stereo not drawn),-6.51% [at 9.22 µM],–
COc1ccc([C@H]2CC(=O)C=C(c3ccc(CO)cc3)C2)cc1,4.37%,–
O=C(O)/C=C/c1ccc2c(c1)OCCO2,–,15.8 µM (active)
COc1ccc(CNC(=O)CSc2n[nH]c(-c3ccc(F)cc3)n2)cc1,3.73%,–
CC(=O)c1ccc(NC(=O)CSc2nnc(NC(=O)Nc3ccccc3)s2)cc1,0%,–
CCOC(=O)c1c(C)[nH]c(CCC(=O)NCCCN2CCN(c3cccc(Cl)c3)CC2)c1C,13.5%,–
COc1ccc(-c2cc3c(c4c2ccn4C)C2CCC3C2)cn1 (stereo not drawn),–,20 µM (active)
COc1ccc(-c2nc(SCC(=O)N3CCCCC3C)n[nH]2)cc1 (stereo not drawn),8.34%,–
CN1CCN(c2ccc(CNS(=O)(=O)c3cccc(F)c3)cc2)CC1,7.06%,–
CC(C)(C)c1ccc(C(=O)NCC(c2ccc(Cl)cc2)N2CCOCC2)cc1 (stereo not drawn),0%,–
Cc1ccccc1-c1nc(SCC(=O)N(C)c2ccccc2)c2c(=O)n(C)c(=O)n(C)c2n1,0% [at 9.22 µM],–
CCc1cc2c(cc3c(=O)n(CC(=O)N4CCN(c5cc(Cl)ccc5C)CC4)ncn32)s1,11.6%,–

Structure (SMILES),growth rescue (activation),Potency
CCOC(=O)c1cccc(NC(=O)CCn2nnc3ccccc32)c1,-14.2%,–
CC1CC(C)(C)NC(=S)N1CCC(=O)N1CCN(Cc2ccccc2)CC1 (stereo not drawn),-6.5%,–
Cc1ccc(Nc2c(-c3ccc(C)cc3)nc3cnccn23)cc1,–,22.4 µM (active)
CCOc1ccc(NC(=O)CN(Cc2ccccc2)S(=O)(=O)c2ccc(Cl)cc2)cc1,16.1%,–
COc1ccc(-c2csc(C(O)c3cccc(Cl)c3)n2)cn1 (stereo not drawn),–,25.1 µM (active)
CCCC[C@H]1COCCS(=O)(=O)N1Cc1cccc(Cl)c1,–,12.6 µM (active)
CCOc1ccccc1CNCc1c(C(=O)O)c(C)n(Cc2ccc(C)cc2)c1C,-8.38%,–
COc1ccc(C2CC(=O)n3c(nc4ccccc43)S2)cc1OC (stereo not drawn),-3.84%,–
C=CCOc1ccc(/C=C2/C(=O)ON=C2C)cc1OCC,–,12.6 µM (active)
CC(C)Cn1c(C2CC(=O)N(c3ccccc3Cl)C2)nc2ccccc21 (stereo not drawn),25.5%,–
O=C(O)CCC(=O)NCc1ccc(C(=O)O)cc1,11%,–
COc1ccc(N2CCN(Cc3nc4c(c(=O)[nH]c(=O)n4C)n3Cc3ccc(Cl)cc3)CC2)cc1,-19.3%,–
CC(=O)Nc1cccc(NC(=O)CSc2cn(CC(=O)N3CCCC3)c3ccccc23)c1,17.1%,–
CC(C)(C)Nc1c(-c2cccs2)nc2ccccn12,-18.1%,–
CCCC(=O)N1CCC1(C)C(=O)NS(=O)(=O)c1ccc(Cl)cc1 (stereo not drawn),20.4%,–
Cc1cccc(N2CCN(C(=O)CCn3c(=O)c4cccn4c4cccnc43)CC2C)c1 (stereo not drawn),0%,–
O=C(CSc1nc2c(c(=O)[nH]1)CN(Cc1ccc(F)cc1)CC2)Nc1ccccc1Cl,14.4%,–
CCOc1ccc(Nc2c(S(=O)(=O)c3ccccc3)cnc3ccccc23)cc1,21.1%,–
Cc1cc(=O)c2cc(C(=O)Nc3cccc(C)c3C)ccc2[nH]1,0% [at 9.22 µM],–
Cc1ccc(-c2nn(CCC(=O)Nc3ccc(Cl)c(Cl)c3)c(=O)c3ccccc23)cc1,-5.81%,–
CCc1cnc2c(c1SCC(=O)c1ccccc1)c(=O)n(C)c(=O)n2C,16.8%,–
O=C1OC(OC(=O)c2ccccc2Br)C(N2CCOCC2)=C1Cl (stereo not drawn),-2.62%,–
Clc1cccc(-n2ncc3c(NCCc4ccccc4)ncnc32)c1,0%,–

# Source: PubChem BioAssay AID652104 (National Center for Advancing Translational Sciences (NCATS), 2013)
